Laboratory results as given in ChEMBL document CHEMBL2218924, “A broad activity screen in support of a chemogenomic map for kinase signalling research and drug discovery” (Biochem J, 2013).

Assays:
[1] = target: T1, Dual specificity mitogen-activated protein kinase kinase 6 (Homo sapiens) (UniProt P52564); details: at 1 µM
T1 sequence (whole entry): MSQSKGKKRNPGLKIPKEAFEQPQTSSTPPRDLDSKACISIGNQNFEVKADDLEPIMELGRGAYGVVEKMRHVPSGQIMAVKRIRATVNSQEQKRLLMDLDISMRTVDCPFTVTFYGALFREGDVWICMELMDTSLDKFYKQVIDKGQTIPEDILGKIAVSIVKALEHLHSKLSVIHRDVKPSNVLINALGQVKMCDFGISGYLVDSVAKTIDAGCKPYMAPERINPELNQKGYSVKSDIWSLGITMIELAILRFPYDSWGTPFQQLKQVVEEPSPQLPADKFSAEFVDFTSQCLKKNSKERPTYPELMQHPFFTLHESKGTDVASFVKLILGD

[2] = target: T1, Dual specificity mitogen-activated protein kinase kinase 6 (Homo sapiens); details: at 10 µM
[3] = target: T2, Dual specificity mitogen-activated protein kinase kinase 7 (Homo sapiens) (UniProt O14733); details: at 10 µM
T2 sequence (whole entry): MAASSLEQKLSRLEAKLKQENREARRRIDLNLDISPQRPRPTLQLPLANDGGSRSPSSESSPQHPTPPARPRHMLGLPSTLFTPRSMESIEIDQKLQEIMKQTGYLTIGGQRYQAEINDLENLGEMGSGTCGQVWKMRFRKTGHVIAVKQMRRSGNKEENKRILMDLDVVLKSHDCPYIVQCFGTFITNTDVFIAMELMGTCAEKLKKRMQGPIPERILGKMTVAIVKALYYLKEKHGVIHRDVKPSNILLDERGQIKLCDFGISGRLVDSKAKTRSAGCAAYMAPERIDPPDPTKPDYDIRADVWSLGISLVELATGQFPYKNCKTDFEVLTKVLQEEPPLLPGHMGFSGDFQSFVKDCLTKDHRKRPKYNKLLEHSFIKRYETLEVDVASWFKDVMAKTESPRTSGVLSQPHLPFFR

[4] = target: Myosin light chain kinase, smooth muscle (Homo sapiens) (UniProt Q15746); details: at 1 µM
[5] = target: Myosin light chain kinase, smooth muscle (Homo sapiens) (UniProt Q15746); details: at 10 µM
[6] = target: Mitogen-activated protein kinase kinase kinase 9 (Homo sapiens) (UniProt P80192); details: at 1 µM
[7] = target: Mitogen-activated protein kinase kinase kinase 9 (Homo sapiens) (UniProt P80192); details: at 10 µM
[8] = target: Serine/threonine-protein kinase MRCK alpha (Homo sapiens) (UniProt Q5VT25); details: at 1 µM
Serine/threonine-protein kinase MRCK alpha (Homo sapiens), sequence (Q5VT25 whole entry): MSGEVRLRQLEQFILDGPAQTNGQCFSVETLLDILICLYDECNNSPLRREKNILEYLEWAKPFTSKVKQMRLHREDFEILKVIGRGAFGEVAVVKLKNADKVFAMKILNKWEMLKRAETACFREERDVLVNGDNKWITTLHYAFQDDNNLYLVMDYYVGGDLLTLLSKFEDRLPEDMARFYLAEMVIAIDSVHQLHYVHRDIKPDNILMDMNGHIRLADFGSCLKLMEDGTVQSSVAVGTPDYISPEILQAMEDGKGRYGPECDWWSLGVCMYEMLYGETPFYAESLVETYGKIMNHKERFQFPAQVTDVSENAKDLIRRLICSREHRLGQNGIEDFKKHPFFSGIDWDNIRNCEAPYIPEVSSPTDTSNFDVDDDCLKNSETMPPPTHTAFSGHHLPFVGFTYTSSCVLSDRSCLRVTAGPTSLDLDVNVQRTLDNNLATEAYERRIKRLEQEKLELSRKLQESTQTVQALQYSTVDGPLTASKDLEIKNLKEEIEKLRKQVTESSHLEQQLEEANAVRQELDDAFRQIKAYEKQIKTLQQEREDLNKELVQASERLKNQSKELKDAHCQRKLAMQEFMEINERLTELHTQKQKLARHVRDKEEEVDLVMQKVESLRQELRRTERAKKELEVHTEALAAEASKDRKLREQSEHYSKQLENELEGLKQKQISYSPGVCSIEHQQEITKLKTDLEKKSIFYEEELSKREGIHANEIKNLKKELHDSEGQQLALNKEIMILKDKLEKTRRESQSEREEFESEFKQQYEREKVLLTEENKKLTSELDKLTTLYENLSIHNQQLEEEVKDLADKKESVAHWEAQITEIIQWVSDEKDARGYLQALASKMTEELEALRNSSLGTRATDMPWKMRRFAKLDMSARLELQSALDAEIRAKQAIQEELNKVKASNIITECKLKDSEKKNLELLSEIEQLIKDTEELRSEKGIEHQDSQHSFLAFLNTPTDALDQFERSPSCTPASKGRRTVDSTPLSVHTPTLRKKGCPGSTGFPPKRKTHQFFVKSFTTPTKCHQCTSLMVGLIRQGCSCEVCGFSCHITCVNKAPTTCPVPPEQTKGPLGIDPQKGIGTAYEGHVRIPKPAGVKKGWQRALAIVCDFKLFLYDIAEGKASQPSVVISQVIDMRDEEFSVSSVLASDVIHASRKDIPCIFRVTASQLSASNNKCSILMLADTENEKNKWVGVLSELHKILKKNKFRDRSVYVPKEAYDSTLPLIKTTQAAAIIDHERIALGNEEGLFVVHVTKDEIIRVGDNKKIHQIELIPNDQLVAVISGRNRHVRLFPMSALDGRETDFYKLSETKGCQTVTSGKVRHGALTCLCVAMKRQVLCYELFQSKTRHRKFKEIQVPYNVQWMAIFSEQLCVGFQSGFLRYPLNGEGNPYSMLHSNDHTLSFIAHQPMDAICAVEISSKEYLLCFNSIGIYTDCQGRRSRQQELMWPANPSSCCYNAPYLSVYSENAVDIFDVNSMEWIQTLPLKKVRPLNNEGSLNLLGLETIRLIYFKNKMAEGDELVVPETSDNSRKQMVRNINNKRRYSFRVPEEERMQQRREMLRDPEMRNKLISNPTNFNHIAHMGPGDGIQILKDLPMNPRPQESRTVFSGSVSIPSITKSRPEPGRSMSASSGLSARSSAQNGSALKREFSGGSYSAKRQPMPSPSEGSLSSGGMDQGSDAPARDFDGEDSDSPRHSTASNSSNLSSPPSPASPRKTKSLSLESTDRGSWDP

[9] = target: Serine/threonine-protein kinase MRCK alpha (Homo sapiens) (UniProt Q5VT25); details: at 10 µM
[10] = target: Serine/threonine-protein kinase MRCK beta (Homo sapiens) (UniProt Q9Y5S2); details: at 1 µM
Serine/threonine-protein kinase MRCK beta (Homo sapiens), sequence (Q9Y5S2 whole entry): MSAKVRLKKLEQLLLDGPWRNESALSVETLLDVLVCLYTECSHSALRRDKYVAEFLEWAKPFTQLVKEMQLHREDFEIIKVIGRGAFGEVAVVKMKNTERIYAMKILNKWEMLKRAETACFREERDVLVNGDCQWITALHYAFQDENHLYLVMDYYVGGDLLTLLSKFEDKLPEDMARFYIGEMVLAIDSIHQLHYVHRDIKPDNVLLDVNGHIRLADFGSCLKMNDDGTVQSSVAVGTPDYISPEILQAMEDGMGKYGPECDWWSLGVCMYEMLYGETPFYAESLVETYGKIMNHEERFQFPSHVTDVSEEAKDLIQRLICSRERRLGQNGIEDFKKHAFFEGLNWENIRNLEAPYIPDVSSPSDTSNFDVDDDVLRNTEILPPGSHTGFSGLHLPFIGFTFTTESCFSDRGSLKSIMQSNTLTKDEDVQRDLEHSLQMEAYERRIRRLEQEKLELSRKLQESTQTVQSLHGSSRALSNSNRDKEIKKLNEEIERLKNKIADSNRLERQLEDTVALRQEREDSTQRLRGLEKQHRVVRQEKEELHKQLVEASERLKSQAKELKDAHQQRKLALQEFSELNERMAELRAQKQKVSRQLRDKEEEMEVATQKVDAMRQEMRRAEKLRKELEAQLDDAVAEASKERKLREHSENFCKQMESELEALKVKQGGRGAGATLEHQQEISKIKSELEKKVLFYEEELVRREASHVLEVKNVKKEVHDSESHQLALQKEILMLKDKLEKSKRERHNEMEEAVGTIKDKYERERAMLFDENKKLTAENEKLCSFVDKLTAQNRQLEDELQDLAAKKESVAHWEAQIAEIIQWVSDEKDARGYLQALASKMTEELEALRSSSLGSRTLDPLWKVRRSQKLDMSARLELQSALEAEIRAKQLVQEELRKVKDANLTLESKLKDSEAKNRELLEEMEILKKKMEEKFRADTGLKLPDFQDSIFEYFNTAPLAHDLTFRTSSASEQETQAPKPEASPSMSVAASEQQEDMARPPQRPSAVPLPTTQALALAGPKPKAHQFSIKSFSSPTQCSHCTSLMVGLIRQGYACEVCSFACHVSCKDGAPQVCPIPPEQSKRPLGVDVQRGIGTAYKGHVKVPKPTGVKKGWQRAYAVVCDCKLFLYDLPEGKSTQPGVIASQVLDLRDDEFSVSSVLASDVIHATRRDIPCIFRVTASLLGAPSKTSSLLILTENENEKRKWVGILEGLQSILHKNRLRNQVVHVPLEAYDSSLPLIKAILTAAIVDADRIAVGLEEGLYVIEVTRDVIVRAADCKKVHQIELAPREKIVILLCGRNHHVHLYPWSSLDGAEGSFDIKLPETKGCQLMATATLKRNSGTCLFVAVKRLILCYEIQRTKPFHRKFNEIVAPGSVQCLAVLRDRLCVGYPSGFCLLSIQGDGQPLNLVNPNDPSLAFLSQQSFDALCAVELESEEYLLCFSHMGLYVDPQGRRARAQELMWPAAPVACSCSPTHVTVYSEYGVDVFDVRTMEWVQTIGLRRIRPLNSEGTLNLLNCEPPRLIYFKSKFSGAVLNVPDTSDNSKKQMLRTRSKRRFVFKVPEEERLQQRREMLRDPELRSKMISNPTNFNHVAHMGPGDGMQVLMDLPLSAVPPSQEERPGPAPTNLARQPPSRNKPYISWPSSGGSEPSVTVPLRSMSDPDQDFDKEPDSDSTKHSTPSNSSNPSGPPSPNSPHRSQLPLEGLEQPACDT

[11] = target: Serine/threonine-protein kinase MRCK beta (Homo sapiens) (UniProt Q9Y5S2); details: at 10 µM
[12] = target: Ribosomal protein S6 kinase alpha-4 (Homo sapiens) (UniProt O75676); details: at 1 µM
Ribosomal protein S6 kinase alpha-4 (Homo sapiens), sequence (O75676 whole entry, looked up): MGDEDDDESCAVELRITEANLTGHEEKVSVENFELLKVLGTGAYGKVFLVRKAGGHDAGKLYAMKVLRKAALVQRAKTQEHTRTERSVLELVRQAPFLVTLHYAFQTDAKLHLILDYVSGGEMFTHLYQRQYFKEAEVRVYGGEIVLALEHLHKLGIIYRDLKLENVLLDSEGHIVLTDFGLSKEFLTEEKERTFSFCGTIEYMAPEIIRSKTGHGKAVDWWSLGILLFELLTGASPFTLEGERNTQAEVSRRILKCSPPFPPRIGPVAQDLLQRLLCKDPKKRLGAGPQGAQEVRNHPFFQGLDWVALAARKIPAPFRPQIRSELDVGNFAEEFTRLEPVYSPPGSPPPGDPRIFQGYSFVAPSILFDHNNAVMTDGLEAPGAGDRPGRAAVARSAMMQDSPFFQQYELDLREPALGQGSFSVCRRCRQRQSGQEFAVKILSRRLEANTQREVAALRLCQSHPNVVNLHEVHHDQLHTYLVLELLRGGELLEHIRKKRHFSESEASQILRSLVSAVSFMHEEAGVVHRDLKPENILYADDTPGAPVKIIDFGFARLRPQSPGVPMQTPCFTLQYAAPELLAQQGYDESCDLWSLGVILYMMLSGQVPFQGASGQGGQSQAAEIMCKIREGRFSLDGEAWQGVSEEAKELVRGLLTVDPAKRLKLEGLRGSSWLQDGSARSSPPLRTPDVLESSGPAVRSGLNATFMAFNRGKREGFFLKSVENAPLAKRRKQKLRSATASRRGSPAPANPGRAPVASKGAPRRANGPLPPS

[13] = target: Ribosomal protein S6 kinase alpha-4 (Homo sapiens) (UniProt O75676); details: at 10 µM
[14] = target: SRSF protein kinase 3 (Homo sapiens) (UniProt Q9UPE1); details: at 1 µM
SRSF protein kinase 3 (Homo sapiens), sequence (Q9UPE1 whole entry): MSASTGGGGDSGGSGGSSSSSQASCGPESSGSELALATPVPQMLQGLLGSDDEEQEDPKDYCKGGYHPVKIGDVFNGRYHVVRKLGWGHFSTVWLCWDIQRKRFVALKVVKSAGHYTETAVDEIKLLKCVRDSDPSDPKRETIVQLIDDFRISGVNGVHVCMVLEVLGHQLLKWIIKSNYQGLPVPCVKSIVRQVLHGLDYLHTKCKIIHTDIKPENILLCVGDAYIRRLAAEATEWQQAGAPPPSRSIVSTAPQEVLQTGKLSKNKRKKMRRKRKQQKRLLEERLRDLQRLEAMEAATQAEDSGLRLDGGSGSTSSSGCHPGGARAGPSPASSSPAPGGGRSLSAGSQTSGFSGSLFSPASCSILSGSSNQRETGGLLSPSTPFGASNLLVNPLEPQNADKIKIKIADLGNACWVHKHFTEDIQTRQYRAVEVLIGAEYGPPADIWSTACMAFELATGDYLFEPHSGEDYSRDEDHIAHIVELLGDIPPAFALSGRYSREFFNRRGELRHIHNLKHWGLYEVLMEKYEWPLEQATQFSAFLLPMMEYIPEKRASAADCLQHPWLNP

[15] = target: SRSF protein kinase 3 (Homo sapiens) (UniProt Q9UPE1); details: at 10 µM
[16] = target: Ribosomal protein S6 kinase alpha-5 (Homo sapiens) (UniProt O75582); details: at 1 µM
[17] = target: Ribosomal protein S6 kinase alpha-5 (Homo sapiens) (UniProt O75582); details: at 10 µM
[18] = target: T3, Serine/threonine-protein kinase 4 (Homo sapiens) (UniProt Q13043); details: at 1 µM
T3 sequence (whole entry): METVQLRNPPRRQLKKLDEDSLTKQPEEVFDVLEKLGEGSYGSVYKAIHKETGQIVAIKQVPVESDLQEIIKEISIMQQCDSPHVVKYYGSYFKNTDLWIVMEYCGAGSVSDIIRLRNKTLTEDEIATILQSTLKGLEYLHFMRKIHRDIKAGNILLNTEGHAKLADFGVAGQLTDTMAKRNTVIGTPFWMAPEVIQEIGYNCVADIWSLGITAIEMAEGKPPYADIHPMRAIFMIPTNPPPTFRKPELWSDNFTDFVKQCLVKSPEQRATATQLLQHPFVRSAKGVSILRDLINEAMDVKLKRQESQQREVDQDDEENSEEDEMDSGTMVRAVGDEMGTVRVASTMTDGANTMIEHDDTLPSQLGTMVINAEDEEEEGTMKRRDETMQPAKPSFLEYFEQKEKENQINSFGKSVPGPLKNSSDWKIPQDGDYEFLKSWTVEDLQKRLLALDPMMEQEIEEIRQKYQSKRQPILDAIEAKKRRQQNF

[19] = target: T3, Serine/threonine-protein kinase 4 (Homo sapiens); details: at 10 µM
[20] = target: T2, Dual specificity mitogen-activated protein kinase kinase 7 (Homo sapiens); details: at 1 µM

| SMILES | residual activity [1] [%] | residual activity [2] [%] | residual activity [3] [%] | residual activity [4] [%] | residual activity [5] [%] | residual activity [6] [%] | residual activity [7] [%] | residual activity [8] [%] | residual activity [9] [%] | residual activity [10] [%] | residual activity [11] [%] | residual activity [12] [%] | residual activity [13] [%] | residual activity [14] [%] | residual activity [15] [%] | residual activity [16] [%] | residual activity [17] [%] | residual activity [18] [%] | residual activity [19] [%] | residual activity [20] [%] |
| --- | --- | --- | --- | --- | --- | --- | --- | --- | --- | --- | --- | --- | --- | --- | --- | --- | --- | --- | --- | --- |
| c1ccc(-c2n[nH]cc2-c2ccnc3ccccc23)nc1 | 75 | 48 | 87 | 77 | 97 | 100 | 103 | 102 | 100 | 96 | 87 | 89 | 108 | 109 | 94 | – | – | – | – | – |
| O=C1Nc2ccc(Br)cc2/C1=C\c1cc2c([nH]1)CCCC2 | 76 | 84 | – | 83 | 84 | 63 | 49 | 108 | 110 | 98 | – | – | 99 | 101 | 80 | 111 | 105 | 60 | 75 | – |
| CC(=O)c1ccc(N2CCOCC2)cc1O | 75 | 91 | 96 | 83 | 85 | 89 | 97 | 105 | 92 | 100 | 83 | 92 | – | – | 88 | 133 | 108 | 85 | 96 | 104 |
| Cc1nc(-c2ccccc2)c(-c2ccncc2)o1 | 99 | 37 | 103 | 106 | 88 | 106 | 102 | 114 | 129 | 105 | 96 | 103 | 77 | 112 | 99 | 99 | 94 | – | 110 | 100 |
| COc1cc2ncnc(Nc3ccc(NC(=O)c4ccccc4)cc3)c2cc1OC | – | 97 | 74 | 77 | 96 | 72 | 22 | 105 | – | – | 90 | 106 | 101 | – | 99 | – | 95 | – | 98 | 92 |
| Cn1nc2c3c(cccc31)C(=O)c1ccccc1-2 | – | 70 | 53 | 65 | 49 | 74 | 28 | 108 | 99 | 92 | 85 | 93 | 79 | 98 | 97 | 99 | 83 | 72 | 72 | 84 |
| Cc1nc2cc3nc(-c4cccs4)cnc3cc2n1C | 75 | 149 | 110 | 82 | 105 | 86 | 44 | 116 | 102 | 105 | 100 | 101 | – | 117 | 88 | 129 | 101 | 105 | 94 | 109 |
| Oc1ccc(-c2nc(-c3ccc(F)cc3)c(-c3ccncc3)[nH]2)cc1 | 12 | -1 | 57 | 111 | 80 | 54 | 12 | 116 | 103 | 105 | 92 | 77 | 43 | 120 | 110 | 102 | 98 | 92 | 113 | 80 |
